HT1080NT lethal: kills 2HG-producing HT-1080-NT fibrosarcoma cells. HT-1080-NT fibrosarcoma viability, CellTiter-Glo ATP luminescence, 48 h. Potency, µM (doses to about 46.1 µM), without a hit: at the highest dose activity, negative = less viability, actives largely listed as cytotoxic. 360,000 compounds, 1.6% hits;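 note: NT is the 2HG producing partner of a matched IDH1 knockdown line; potency is the fitted concentration of half-maximal effect; 0% = DMSO-treated cells and -100% = media-only wells without cells; nearly all actives have a fitted effect of over 55% in size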
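Viability of the 2HG-overproducing fibrosarcoma line after 48 hours of compound exposure at 37 degrees C was determined by luminescence with CellTiter-Glo, and concentration-effect curves were then fitted and categorized.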
HT1080 IDH1KD tx: toxicity to HT-1080 IDH1 knockdown cells (counter line); Potency, µM (top dose mostly 46.1 µM), for inactives: at the top dose activity, negative = toxicity, hits mostly cytotoxic; HT-1080 IDH1 knockdown viability, ATP luminescence, 48 h; AID 686971; 360,000 compounds, 2% hits;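 note: potency is the fitted concentration of half-maximal effect; 0% = DMSO wells and -100% = cell-free medium wells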
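In this qHTS, HT-1080 cells depleted of IDH1 are exposed for 48 h at 37 °C to compound titrations. Toxicity is scored from CellTiter-Glo luminescence, with DMSO as full viability and medium alone as none.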
HepG2 viability: counter-screen for TGF-b inhibitors: cytotoxicity in HepG2 cells | HepG2 CAGA-GFP viability, ATP luminescence, 18 h | Potency, µM (highest dose often 46.1 µM), inactives show at the top dose activity change, negative = cytotoxicity, actives largely listed as cytotoxic | 410,000 compounds, 0.76% hits | AID 588856; note: potency is the fitted concentration of half-maximal effect
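CellTiter-Glo luminescence gave cytotoxicity after 18 hours at 37 degrees C. The cells were HepG2 CAGA-GFP in 1% FBS DMEM, stimulated with 500 pg/mL TGF-beta after compound addition. %Activity was normalised to no-cell wells (complete cell-killing) and DMSO (no toxicity), and curves were fitted and classified.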
TGFb inhibitor: inhibitors of TGF-b signaling | HepG2 CAGA-GFP TGF-b/SMAD3 reporter, GFP fluorescence, 18 h; TGF-beta stimulated, 500 pg/mL final | Potency, µM (top dose mostly 46.1 µM), for inactives: top-dose activity, negative = inhibition, usual class: inhibitors | 410,000 compounds, 1.2% hits | AID 588855; note: potency is the fitted concentration of half-maximal effect; % is set by controls: 0 for no effect and ±100 for the full control effect; nearly all actives have a fitted effect of over 65% in size
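HEPG2 CAGA-GFP reporter cells (1000/well, DMEM with 1% FBS) received compounds, then recombinant TGF-beta at 500 pg/mL final for 18 hours at 37 degrees C. Per-cell GFP summed per well was normalised to unstimulated and stimulated DMSO controls before curve fitting.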
IL1B secr inh: inhibitors of inflammasome signaling (IL-1 beta secretion); AID 743279; activity change, % at 57.5 µM; 360,000 compounds, 4.7% hits; THP-1 LPS/ATP IL-1B secretion, AlphaLISA, 16 h; active compounds read low; in the data active = activity change below about -50%; inconclusive = mostly about -30% to -49%; note: % is set by controls: 0 for no effect and ±100 for the full control effect
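THP-1 cells pretreated 1 hr with compounds (up to 57.5 uM final), then stimulated with LPS (250 ng/mL final) plus ATP (1.25 mM final); secreted IL-1B measured by AlphaLISA after 16 hr, decreased signal indicating inhibition.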
Giardia killer: Giardia lamblia killing | 340,000 compounds, 0.15% hits | activity change, % at 7.66 µM, hits read low | Giardia lamblia trophozoite viability; in the data active = activity change below about -80%; inconclusive = between about -30% and that limit;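 note: parasites exposed to compound for two days anaerobically before the ATP read; % is set by controls: 0 for no effect and ±100 for the full control effect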
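Each well holds 100 Giardia trophozoites and compound. After two days (48 hrs) at 37 deg C in anaerobic conditions, ATP is quantified by luminescence.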
The depositor's hits bear a star; u = inconclusive; x = no result given. Hits are enriched below; roughly 6.5% of the tested compounds scored in any of these assays. Unless noted, calls come from the whole dose curve; as a rule, active = well fitted curve in the direction sought with a large enough effect; inconclusive = small, poorly fitted or top-dose-only effect, or another doubt; inactive = no such curve, though single readings can be large; an effect the other way counts as inactive or inconclusive.

SMILES	HT1080NT lethal	HT1080 IDH1KD tx	HepG2 viability	TGFb inhibitor	IL1B secr inh	Giardia killer
Cc1cc(NS(=O)(=O)c2ccc(Nc3nc(-c4ccc(O)cc4)cs3)cc2)no1	5%	4%	4%	-5%	-2	-12
Cn1c(=O)c2[nH]c(CCCCCCCCc3nc4ccccc4[nH]3)nc2n(C)c1=O	u	-16%	-33%	u	-60*	4
C[n+]1cccc(O)c1SCc1ccccc1	-25%	23µM*	-64%	u	5	-18
Cc1cccc(CSCCNC(=O)CSCc2ccc([N+](=O)[O-])cc2)c1	4%	1%	0%	u	-9	-14
CCN(CC(=O)Nc1c(F)cccc1F)C(=O)c1ccc(S(=O)(=O)N2CCCC2)cc1	-3%	1%	3%	0%	-6	3
COc1ccc(S(=O)(=O)Nc2ccc3oc4c(c3c2)CCCC4)cc1	x	x	-102%	13µM*	x	x
COc1ccccc1-c1nc(-c2ccccn2)no1	21µM*	23µM*	-100%	6%	7	u
CC1CCN(c2ccc(C=O)o2)CC1	-1%	-9%	2%	-8%	-20	15
COc1ccc(-c2csc3ncnc(Cl)c23)cc1	-21%	-13%	6%	-5%	-29	5
CN(C)c1ccc(/C=C/c2ccc3c4ccccc4ccc3[n+]2-c2ccccc2)cc1	12µM*	5.8µM*	-57%	u	-111*	10
O=C(Nc1ccc(S(=O)(=O)NCc2ccccc2)cc1)C1CCCCC1	-6%	-13%	-24%	2%	3	2
COc1cc(-c2noc(C)c2C#Cc2ccc(N)cc2)cc(OC)c1OC	0.82µM*	0.65µM*	0%	10µM*	69	0
COC(=O)c1cc(C)nc(Nc2nc(C(N)Cc3ccc(Cl)cc3)cs2)n1 (stereo not given)	-10%	u	-26%	-13%	-68*	x
Cc1ccccc1CSCc1ccc(C(=O)NCCCN2CCOCC2)o1	8%	16%	3%	-1%	19	0
Cc1ccc(N=Nc2c(O)n(CN3CCOCC3)c3ccccc23)cc1	-27%	-26%	-6%	50%	-16	-24
CN(C)c1nc(NC(C)(C)C)nc(SCC(=O)Nc2ccccc2)n1	-21%	-10%	4%	u	-104*	-25
CC12CCC(C(=O)Nc3ccccc3N3CCOCC3)(CC1=O)C2(C)C (stereo not given)	10%	15%	-2%	u	22	-22
COc1cccc(Nc2nc(-c3ccccc3)c3cc(C)ccc3n2)c1	x	x	-19%	-29%	x	x
O=C(CSc1nnc(Cn2cnc3ccccc32)o1)Nc1cccc2ccccc12	34%	9%	3%	-16%	18	-14
COc1ccc2nc(-c3ccccc3)cc(OC)c2c1	-24%	-18%	-3%	-6%	-80*	0
CCC(=O)N1CCN(c2ccnc3cc(Cl)ccc23)CC1	-8%	2%	-9%	-3%	-8	12
CC(=O)CSc1ncnc2scc(-c3ccc(F)cc3)c12	2%	13%	2%	17%	17	-11
CN(CC(=O)Nc1ccc(N2CCOCC2)cc1)CC(=O)Nc1ccc([N+](=O)[O-])cc1Br	6%	11%	-16%	0%	16	9
O=C1COc2ccc(C(=O)COC(=O)CNC(=O)c3ccccc3)cc2N1	10%	8%	13%	4%	11	9
CCN(CC)CCNC(=O)Cn1nc(-c2ccc(C)cc2)ccc1=O	-13%	-8%	-14%	-9%	-14	-7
SMILES	HT1080NT lethal	HT1080 IDH1KD tx	HepG2 viability	TGFb inhibitor	IL1B secr inh	Giardia killer
CCN1CCc2nc(NC(=O)c3ccccc3)sc2C1	-7%	3%	1%	0%	-24	-21
CC(C)CC(COCc1cccc(C(F)(F)F)c1)N1CCN(C(=O)c2cccc(C(F)(F)F)c2)CCC1=O (stereo not given)	-9%	-6%	-16%	u	-67*	8
CC(NCCC1(Cc2ccccc2Cl)CCOC(C)(C)C1)c1cccs1 (stereo not given)	-18%	u	-37%	u	-54*	8
Oc1c(-c2cc(-c3ccco3)[nH]n2)ccc2ccccc12	-27%	-24%	-25%	3%	11	-12
Cc1cc2nc(N=C(N)N)nc(C)c2cc1C	-22%	0%	1%	-11%	-78*	-18
O=c1c2ccccc2nc(-c2ccccc2)n1Cc1ccc(Cl)cc1	-20%	-17%	-19%	0%	-12	0
CCOc1ccc(CCNC(=O)C2CSC3(C)CCC(=O)N23)cc1OCC (stereo not given)	26%	11%	-5%	0%	-4	2
O=C(Cc1ccccc1)Nc1ccc2c(c1)OC1(CCCC1)O2	7%	2%	6%	-1%	0	-10
Cc1ccc2nc(-c3ccc(F)cc3)c(NC(C)(C)CC(C)(C)C)n2c1	x	x	-12%	1%	x	x
CCOc1ccc(C(=O)Nc2cccc(NC(=O)c3ccc(Cl)cc3Cl)c2)cc1	x	x	-64%	11µM*	x	x
CC(C)N1CCc2c(sc(NC(=O)c3ccc(C(=O)c4ccccc4)cc3)c2C(N)=O)C1	21µM*	18µM*	-43%	u	-98*	-5
COc1cccc(CNCCc2c[nH]c3ccccc23)c1OCc1ccc(F)cc1	21µM*	u	13µM*	u	-62*	3
COc1cccc(CN2CCN(C(=O)c3cccc4ccccc34)CC2)c1OC	-5%	-1%	-31%	u	-77*	-12
CCN(CC)CCn1c(=N)n(CC(=O)c2ccc(C)cc2)c2ccccc21	-25%	u	-36%	-22%	-59*	-6
CCN(CC)CCNC(=S)Nc1ccc2nc(N3CCN(C)CC3)cc(C)c2c1	u	-20%	-4%	13%	-51*	4
COc1cccc(-c2cc(NC(C)=O)c3ncc(-c4ccc(OC)c(OC)c4)n3c2)c1	-22%	-12%	-29%	-6%	-81*	x
CC(NCC(O)COC1CCC(C(C)(C)C)CC1)c1ccccc1 (stereo not given)	-22%	-7%	-137%	u	-67*	u
Cc1ccccc1S(=O)Cc1ccc(C(=O)NC2CCN(Cc3ccccc3)CC2)o1 (stereo not given)	14%	1%	-13%	-9%	0	-14
Cc1c(C(=O)NCc2cccc(Cl)c2)sc(=O)n1Cc1ccc(F)cc1	-25%	-2%	-18%	u	-58*	x

Compound activity deposited in PubChem BioAssay by National Center for Advancing Translational Sciences (NCATS).
